We go through 40 molecules from PubChem BioAssay (Tox21).

Inconclusive results are not listed. Where a call stands in place of a potency, no number is given. Where a structure was tested more than once in an assay, its records may differ in their call. Active and inactive are the calls of the source. The call rests on the fitted dose curve; in most records, active means well fitted cell-killing curve with a large enough effect in the repeat runs; inconclusive means weak or mixed curves, or effect the other way; inactive means flat fitted curve, though single readings scatter.
Potency means the concentration at half of the fitted maximal effect.

This experiment in a line: qHTS RealTime-Glo MT Cell Viability Assay in HepG2 cells - 40 hour (AID 1224870). Further: nearly all actives have a fitted effect of over 50% in size. Particulars: RealTime-Glo luminescence; series mostly up to 76.8 µM. The source says: National Center for Advancing Translational Sciences [NCATS]
NIH Chemical Genomics Center [NCGC]
U.S. Environmental Protection Agency [EPA]
National Institutes of Environmental Health Sciences [NIEHS]
National Toxicology Program [NTP]
U.S. Food and Drug Administration [FDA]
Measure of cell viability is critical in the cell-base assay. Analysis of cell viability is necessary for the characterization of cell responses to cytotoxic drugs and environmental stress. A RealTime-Glo MT Cell Viability Assay to monitor cell viability in real time of continues cell culture during 40 hours of compound treatment was used to screen Tox21 10K library compounds in HepG2 cells. The RealTime-Glo MT Cell Viability Assay is a nonlytic, homogeneous, bioluminescent method to measure cell viability in real time using a simple, plate-based method. The assay involves adding NanoLuc luciferase and a cell-permeant prosubstrate to cells in culture. Viable cells reduce the proprietary prosubstrate to generate a substrate for NanoLuc luciferase. This substrate diffuses from cells into the surrounding culture medium, where it is rapidly used by the NanoLuc Enzyme to produce a luminescent signal. The signal correlates with the number of viable cells, making the assay well suited for cytotoxicity studies.
Tox21 Assay Protocol Summary:
The mixture of HepG2 cell suspension and reagents were dispensed at 600cells/6 ul/well in 1536-well tissue culture treated black solid bottom plates using a Multidrop dispenser. After the assay plates were incubated at a 37 C/5% CO2 incubator for 5 hours, 23 nL of compounds dissolved in DMSO, positive and negative controls was transferred to the assay plate by a pintool work station. The plates were incubated at 37 C for 40 hours. The luminescence intensity were measured at 0h, 8h, 16h, 24h, 32h and 40h time points using ViewLux plate reader during compound treatment.
As to `CCOC(=O)c1nc(C(Cl)(Cl)Cl)n(-c2ccc(Cl)cc2Cl)n1`, the Potency entry was “inactive”.
Next, `Cc1ccc(O)c2ncccc12`: “inactive”.
The value for `CCC1OCC(COc2ccc(Oc3ccccc3)cc2)O1` (stereo not given) was “inactive”; that for `CCCCCCCCS(=O)C(C)Cc1ccc2c(c1)OCO2` (stereo not given) was “inactive”; that for `Clc1ccc(C(Cn2ccnc2)OCc2ccc(Sc3ccccc3)cc2)c(Cl)c1` (stereo not given) was “inactive”.
The value for `Fc1ccc(C(c2ccc(F)cc2)N2CCN(C/C=C/c3ccccc3)CC2)cc1` was “inactive”; that for `CCCCCCCCCCCCCCCC[N+](C)(C)CCN(Cc1ccc(OC)cc1)c1ncccn1` was 5.35 µM (active); that for `O=c1c(-c2ccccc2)c1-c1ccccc1` was 15.1 µM (active).
On to `Nc1ccccc1O`, for which the Potency entry was “inactive”.
Next, `CC(=O)N1CCN(c2ccc(OC[C@H]3CO[C@](Cn4ccnc4)(c4ccc(Cl)cc4Cl)O3)cc2)CC1`: 54.9 µM (active); `C[n+]1ccn(Cc2ccccc2)c1`: “inactive”.
Next, `CC(C)(C)C1CCC(CC2=C(O)c3ccccc3C(=O)C2=O)CC1` (stereo not given): “inactive”; `Cc1[nH]nc2c1N=C(c1ccccc1Cl)c1cc([N+](=O)[O-])ccc1N2`: “inactive”; `COC(=O)C1=C(C)NC(C)=C(C(=O)OCC(C)C)C1c1ccccc1[N+](=O)[O-]` (stereo not given): 49 µM (active) and inactive.
Take `CC(C)=CCOc1ccc(/C=C/C(=O)c2ccc(OCC=C(C)C)cc2OCC(=O)O)cc1`: the Potency entry is “inactive”.
Next, `O=C(OCC(COC(=O)c1ccccc1)(COC(=O)c1ccccc1)COC(=O)c1ccccc1)c1ccccc1`: “inactive”.
Next, `CCCCC(CC)CN=C(N)NC(N)=NCCCCCCN=C(N)NC(N)=NCC(CC)CCCC` (stereo not given): 8.49 µM (active); `CC[C@H]1O[C@]2(CC[C@@H]1C)C[C@@H]1C[C@@H](C/C=C(\C)C[C@@H](C)/C=C/C=C3\CO[C@@H]4[C@H](O)C(C)=C[C@@H](C(=O)O1)[C@]34O)O2`: 43.3 µM (active).
Next, `CCCCCCCCCCCCCC[P+](CCCC)(CCCC)CCCC` (tested in a mixture with another compound): 19.6 µM (active).
Take `O=S1(=O)CC(Cl)(Cl)C(Cl)(Cl)C1`: the Potency is 6.16 µM (active).
The value for `Cc1cc(C2CCCCC2)n(O)c(=O)c1` was “inactive”; that for `C[n+]1cc2c3c(ccc2c2ccc4cc5c(cc4c21)OCO5)OCO3` was 1.04 µM (active).
Take `c1ccc(CSCc2ccccc2)cc1`: the Potency result is “inactive”.
On to `CCCCCCCCCOC(=O)c1ccc(O)cc1`, for which the Potency result is “inactive”.
Next, `C[C@H]1[C@H]2CC[C@H]3[C@@H]4CC=C5C[C@@H](N(C)C)CC[C@]5(C)[C@H]4CC[C@]23CN1C`: “inactive”; `CCC(C)(C)C1CCCCC1OC(C)=O` (stereo not given): “inactive”.
Next, `C/C(=C(/OCCOc1ccc(Cl)cc1)c1ccc(Cl)cc1Cl)n1ccnc1`: “inactive”.
The value for `Cc1cc(=O)oc2cc(N(C)C)ccc12` was “inactive”.
Consider `Oc1c(Cl)cc(Cl)c2cccnc12`, for which the Potency entry is “inactive”.
Next, `COc1cccc2c1C(=O)c1c(O)c3c(c(O)c1C2=O)C[C@@](O)(C(=O)CO)C[C@@H]3O[C@H]1C[C@H](N)[C@H](O[C@@H]2CCCCO2)[C@H](C)O1`: 1.9 µM (active); `CC(C)(C)c1ccc(C(=O)O)cc1`: “inactive”; `CCCCCCCCCCCC[N+](C)(C)CCCCCCCCCCCC`: 6.92 µM (active).
In the case of `COc1c(C)c2c(c(O)c1C/C=C(\C)CCC(=O)O)C(=O)OC2`, the Potency entry was “inactive”.
Next, `Nc1nc2ccccc2n1Cc1ccc(F)cc1`: “inactive”; `CCc1cc(Cc2cc(CC)c(N)c(CC)c2)cc(CC)c1N`: “inactive”; `CC[C@@]1(O)C(=O)OCc2c1cc1n(c2=O)Cc2c-1nc1ccccc1c2/C=N/OC(C)(C)C`: 1.07 µM (active).
Next, `CCCCCCCCCCCCCCCC(=O)OC[C@H](O)[C@H]1OC(=O)C(O)=C1O`: “inactive”.
The value for `Oc1cccc2cc3cccc(O)c3c(O)c12` was “inactive”.
With `CCCC/C=C/CCCCO`, the Potency entry was “inactive”.
`CCCCCCCC/C=C\CCCCCCCCOCCO`: the Potency result was “inactive”.
